HPGD block – inhibitors of human 15-hydroxyprostaglandin dehydrogenase (HPGD) | hit rate 4.3% among 150,000 | AID 894 | P15428 | Potency, µM, hits mostly inhibitors | purified HPGD, NADH fluorescence kinetic, PGE2 substrate
Target sequence (P15428 whole entry, looked up): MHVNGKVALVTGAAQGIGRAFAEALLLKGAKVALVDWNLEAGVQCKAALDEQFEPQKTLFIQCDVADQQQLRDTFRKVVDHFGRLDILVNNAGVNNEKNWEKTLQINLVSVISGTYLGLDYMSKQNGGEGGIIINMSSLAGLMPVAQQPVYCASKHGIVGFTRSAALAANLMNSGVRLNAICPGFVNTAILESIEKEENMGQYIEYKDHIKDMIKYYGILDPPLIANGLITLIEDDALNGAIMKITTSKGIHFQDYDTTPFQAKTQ
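20 nM HPGD preincubated 15 min at room temperature with compound in 50 mM Tris-HCl pH 8, 0.01% Tween 20. Started with 1 mM NAD+ and 30 uM prostaglandin E2; NADH fluorescence (360/450 nm) read 5 times over 30-s intervals, last minus first.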
IMPase inh – membrane-permeable compound that blocks inositol monophosphatase; inhibition (IP1 accumulation), % at 46.1 µM; CHO-M1 cells, IP1 accumulation, HTRF TR-FRET ratio; 120,000 tested, under 10 active; AID 901; P97697; active = well fitted curve in the direction sought with a large enough effect in the signal ratio, not every such curve was filed as active; inconclusive = small, poorly fitted or top-dose-only effect, or a change in a side signal; inactive = no such curve, though single readings can be large or run the other way; the % refers to the signal ratio;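 note: cells stimulated with carbachol in lithium chloride buffer; higher means more IMPase inhibition seen as more IP1 and lower FRET ratio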
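Measured: the HTRF emission ratio (665/620 nm) plus the 620 nm donor channel, each fitted to the Hill equation to give AC50. Cells were CHO-M1 given compounds up to 46 uM and a 30 min carbachol stimulation at 37C.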
ALDH1A1 inh – ALDH1A1 (human) enzyme inhibition; P00352; Purified ALDH1A1, NADH fluorescence, propionaldehyde substrate; Potency, µM (titrated, usually from 75.3 µM), most hits filed as inhibitors; hit rate 7.3% among 220,000
PNC inhibitor – perinucleolar compartment assembly inhibition. PC3M PTB-GFP, PNC prevalence imaging, 16 h; hits give low values. activity change (PNC), negative = inhibition, % at 10 µM. hit rate 3.1% among 140,000;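 active = readout at or below -70, meaning at least 70% loss of cells showing the perinucleolar compartment, a nuclear body marking cancer cells; inconclusive = readout between -30 and a set limit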
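PC3M cells stably expressing PTB-GFP, 750–1000 cells/well, treated 16 h at 37 °C with compound (23 nl of library stock), in duplicate. After paraformaldehyde fixation and Hoechst stain, imaged at 20x; PNC prevalence scored by image analysis.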
NPSR antag – antagonists of human neuropeptide S receptor cAMP signaling | Q6W5P4 | CHO-NPSR cells, cAMP TR-FRET, antagonist mode | Potency, µM (top dose mostly 38.3 µM), most hits filed as inhibitors | hit rate 1% among 220,000; active = well fitted curve in the direction sought with a large enough effect; inconclusive = small, poorly fitted or top-dose-only effect, or another doubt; inactive = no such curve, though single readings can be large; an effect the other way counts as inactive or inconclusive; note: nearly all actives have a fitted effect of over 50% in size
Target sequence (Q6W5P4 whole entry, looked up): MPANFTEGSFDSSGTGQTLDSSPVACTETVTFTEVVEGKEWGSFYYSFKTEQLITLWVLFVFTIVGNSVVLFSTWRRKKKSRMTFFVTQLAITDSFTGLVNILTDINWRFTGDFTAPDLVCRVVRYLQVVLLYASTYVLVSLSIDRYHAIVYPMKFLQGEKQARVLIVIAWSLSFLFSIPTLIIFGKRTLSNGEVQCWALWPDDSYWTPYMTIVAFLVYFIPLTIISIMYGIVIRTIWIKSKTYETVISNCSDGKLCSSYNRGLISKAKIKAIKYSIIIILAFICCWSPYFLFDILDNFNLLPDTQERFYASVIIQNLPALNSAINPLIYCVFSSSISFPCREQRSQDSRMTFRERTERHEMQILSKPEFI
IMPase Li cell – IMPase inhibition in cells with lithium potentiation | CHO-M1 cells, IP1 TR-FRET (IP-One), carbachol + lithium | Potency, µM (series often up to 59.4 µM), hits mostly inhibitors | hit rate 0.35% among 210,000 | AID 1457; active = well fitted curve in the direction sought with a large enough effect; inconclusive = small, poorly fitted or top-dose-only effect, or another doubt; inactive = no such curve, though single readings can be large; an effect the other way counts as inactive or inconclusive;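 note: IP1 builds up when IMPase is blocked and the TR-FRET signal falls; nearly all actives have a fitted effect of over 50% in size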
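CHO cells stably expressing M1 receptor (2000/well) were cultured 16–30 h, then exposed to compounds with a small lithium addition for 30 min at 37C. IP1 was measured by TR-FRET competition; AC50 from Hill fits.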
Hits are given with their value; [ ] = dose if it differs, or a comment. An excerpt weighted towards active compounds, which were near 11% of everything screened. Unless noted, calls come from the whole dose curve; as a rule, active = well fitted inhibition curve with a large enough effect (not every such curve was filed as active); inconclusive = small, poorly fitted or top-dose-only effect, or another doubt; inactive = no such curve, though single readings can be large or run the other way.

CCCCn1c2ccc(F)cc2c2nnc(NN)nc21 was read as ALDH1A1 inh 2.2µM, NPSR antag inactive and IMPase Li cell inactive.
CCOc1ncccc1C(=O)Nc1ccc(F)c(Cl)c1 was read as ALDH1A1 inh inactive, NPSR antag inactive and IMPase Li cell inactive.
CCOC(=O)C1CCN(C(=O)COc2ccc(Cl)cc2C)CC1 was read as HPGD block inactive, IMPase inh inactive, ALDH1A1 inh inconclusive, PNC inhibitor -87, NPSR antag inactive and IMPase Li cell inactive.
Screening CC(C)c1nnc(NC(=O)c2cc3cc(Br)ccc3oc2=O)s1 returned NPSR antag inactive.
For COc1cc(/C=C(\C#N)C(=O)NC2CCCCC2)ccc1OCc1ccc(C(=O)O)cc1 the results were ALDH1A1 inh 14µM, NPSR antag inactive and IMPase Li cell inactive.
COC(=O)CCc1c(C)c(C(=O)c2ccco2)c2ccccn12 was read as HPGD block inactive, IMPase inh inconclusive, ALDH1A1 inh inactive, PNC inhibitor inconclusive, NPSR antag inactive and IMPase Li cell inconclusive.
`O=C(NC(=S)Nc1ccc(Cl)cc1)c1ccccc1` gave ALDH1A1 inh 15µM and NPSR antag inconclusive.
Screening CCOc1ccc(OCC)c(NC(=O)CSCC(=O)O)c1 returned IMPase inh inactive, ALDH1A1 inh inconclusive, PNC inhibitor inactive and NPSR antag inactive.
Screening COC(=O)Cn1c2ccccc2c2nc(=O)cc(C)n21 returned ALDH1A1 inh inactive, NPSR antag inactive and IMPase Li cell inactive.
`Cc1ccc(S(=O)(=O)N2CCOC2CNC(=O)C(=O)NCCc2ccccc2)cc1` (stereo not drawn) gave NPSR antag inactive.
Screening OCC#CCSc1nnc(-c2ccccc2Br)o1 returned HPGD block inactive, IMPase inh inactive, ALDH1A1 inh 20µM, PNC inhibitor inactive, NPSR antag inactive and IMPase Li cell inactive.
For O=C(COc1ccc(F)cc1)NNC(=O)c1cc2ccccc2oc1=O the results were HPGD block inactive, ALDH1A1 inh inactive, PNC inhibitor -87.6, NPSR antag inactive and IMPase Li cell inactive.
N#Cc1c(-c2ccncc2)c2c([nH]c1=S)CCCC2 was read as HPGD block 22µM, IMPase inh inactive, ALDH1A1 inh inconclusive, PNC inhibitor inactive, NPSR antag inactive and IMPase Li cell inactive.
O=c1c2nnn(-c3ccc(Cl)cc3)c2ncn1Cc1ccccn1 was read as ALDH1A1 inh inactive, NPSR antag inactive and IMPase Li cell inactive.
For O=S(=O)(c1ccc(Cl)c(NC(=S)N/N=C/c2c(F)cccc2F)c1)N1CCOCC1 the results were IMPase inh inactive, ALDH1A1 inh inactive, PNC inhibitor inactive and NPSR antag inactive.
Screening COC(=O)c1cn(C(=O)c2ccccc2)c2ccccc12 returned ALDH1A1 inh 6.3µM, NPSR antag inactive and IMPase Li cell inactive.
`CCn1nc(C(=O)Nc2ccc(S(=O)(=O)Nc3nccs3)cc2)c2ccccc2c1=O` gave HPGD block inactive, IMPase inh inactive, ALDH1A1 inh 28.2µM, PNC inhibitor inactive, NPSR antag inactive and IMPase Li cell inactive.
Clc1cnccn1 was read as HPGD block inactive, IMPase inh inactive, ALDH1A1 inh inactive and IMPase Li cell inactive.
Screening COC(=O)c1sc(=S)n(Cc2ccccc2)c1C returned ALDH1A1 inh 8.9µM and NPSR antag inactive.
CCOc1ccc(C2CC(c3ccccc3C)n3ncnc3N2)cc1 (stereo not drawn) was read as HPGD block inactive, IMPase inh inactive, ALDH1A1 inh inconclusive, PNC inhibitor inconclusive, NPSR antag inactive and IMPase Li cell inactive.
Screening CCOc1ccc(C(=O)c2cc([N+](=O)[O-])ccc2N2CCOCC2)cc1 returned HPGD block inactive, ALDH1A1 inh inactive, PNC inhibitor inconclusive, NPSR antag inactive and IMPase Li cell inactive.
For CCOC(=O)N1CCc2c(sc(N)c2C#N)C1 the results were NPSR antag inactive.
CCOc1cc(/C=N/NC(=O)CNc2cccc(C)c2)ccc1OC(=O)c1ccccc1 was read as HPGD block inactive, IMPase inh inactive, ALDH1A1 inh inactive, PNC inhibitor inconclusive, NPSR antag inactive and IMPase Li cell inactive.
O=S(=O)(c1ccc(F)cc1)n1ccc2cccnc21 was read as HPGD block inactive, IMPase inh inactive, ALDH1A1 inh inactive, PNC inhibitor -100.0, NPSR antag inactive and IMPase Li cell inactive.
`O=C(NCc1ccccc1)c1ccc2nc(-c3ccco3)c(-c3ccco3)nc2c1` gave HPGD block inconclusive, IMPase inh inactive, ALDH1A1 inh inconclusive, PNC inhibitor inconclusive, NPSR antag inactive and IMPase Li cell inactive.
`CCOC(=O)c1c(CC(C)C)csc1/N=C/C1C(=O)CC(C)(C)CC1=O` gave ALDH1A1 inh 6.31µM, NPSR antag inactive and IMPase Li cell inactive.
Screening N#C/C(=C\c1cc(Cl)cc(Cl)c1O)C(=O)NC1CCCCC1 returned HPGD block inconclusive, IMPase inh inactive, ALDH1A1 inh 32µM, PNC inhibitor inactive, NPSR antag inactive and IMPase Li cell inactive.
CCCN(CCC)S(=O)(=O)c1ccc(Cl)c([N+](=O)[O-])c1 was read as ALDH1A1 inh inconclusive, NPSR antag inactive and IMPase Li cell inactive.
Screening Cc1ccc([N+](=O)[O-])c(C(=O)Nc2cccnc2Cl)c1 returned ALDH1A1 inh inactive, NPSR antag inactive and IMPase Li cell inactive.
For COC(=O)/C=c1\sc2ncnn2c1=O the results were HPGD block inconclusive, IMPase inh inactive, ALDH1A1 inh inconclusive, PNC inhibitor -81, NPSR antag inactive and IMPase Li cell inactive.
Screening O=C(CSc1nnc(-c2ccco2)n1Cc1ccccc1)c1ccccc1 returned HPGD block 28µM, IMPase inh inactive, ALDH1A1 inh inconclusive, PNC inhibitor inactive, NPSR antag inactive[7.67 µM] and IMPase Li cell inactive.

Screening data: PubChem BioAssay, National Center for Advancing Translational Sciences (NCATS)
